Potency data for 42 molecules are collected here from PubChem BioAssay (NCATS).

What all share (assay): Primary qHTS to identify gynecologic anti-cancer compounds using libraries of approved drugs and bioactive compounds (AID 1345084); note: nearly all actives have a fitted effect of over 55% in size
For orientation: In qHTS, concentration-response curves come from the screen itself.

For assay [1], the system named is C33A. The note with it: Gynecologic cancer cell panel viability, ATPlite luminescence, 48 h; series mostly up to 57.5 µM. An outline of the steps: (§1)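 Cell viability after 48 h drug treatment, ATPlite luminescence readout; five doses.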
(In general: Cellular ATP, detected with luciferase, serves as a proxy for viable cell number.)

The subject of assay [2] is CAOV3. The note with it: Gynecologic cancer cell panel viability, ATPlite luminescence, 48 h; series mostly up to 57.5 µM. An outline of the steps:
as §1

Assay [3] deals with CASKI. Particulars: Gynecologic cancer cell panel viability, ATPlite luminescence, 48 h; series mostly up to 57.5 µM. Summed up: as §1
Assay [4] relates to Es-2. Particulars: Gynecologic cancer cell panel viability, ATPlite luminescence, 48 h; series mostly up to 57.5 µM. An outline of the steps: as §1
Assay [5] concerns HeLa. Particulars: Gynecologic cancer cell panel viability, ATPlite luminescence, 48 h; series mostly up to 57.5 µM. An outline of the steps: as §1
For assay [6], the system named is JEG-3. The note with it: Gynecologic cancer cell panel viability, ATPlite luminescence, 48 h; series mostly up to 57.5 µM. Summed up:
as §1

Assay [7] has as its system Hek293T. Particulars: Gynecologic cancer cell panel viability, ATPlite luminescence, 48 h, control line for the selectivity index; series mostly up to 57.5 µM. Summed up: as §1

Inconclusive results are not listed. Active and inactive are the calls of the source. Calls come from the whole dose curve; as a rule, active = well fitted cell-killing curve with a large enough effect; inconclusive = small, poorly fitted or top-dose-only effect, or effect the other way; inactive = flat fitted curve, though single readings scatter.
Potency is the fitted concentration of half-maximal effect.

As for `CCCc1cc2c(N3CCN(C4=NCC(C)(C)S4)CC3)ncnc2s1`, the Potency entry in assay [1], in assay [2], in assay [3], in assay [4], in assay [5] and in assay [6] was “inactive” each time.
For `CCCc1ccc(OCC(=O)N(Cc2nc(-c3cccnc3)no2)C(C)C)cc1`, the Potency result in assay [1], in assay [2], in assay [3], in assay [4], in assay [5] and in assay [6] was “inactive” throughout.
On to `C/C=C(\C)C(=O)O[C@H]1C=CC(=O)O[C@H]1/C=C/[C@@H](O)[C@H](C)O`, for which the Potency entry in assay [1], in assay [2], in assay [3] and in assay [5] was “inactive” each time.
As to `CCCCNc1ncc(-c2ccc(CN3CCOCC3)cn2)c(NC2CCC(O)CC2)n1` (stereo not given), the Potency result in assay [1], in assay [2], in assay [3], in assay [4], in assay [7] and in assay [6] was “inactive” each time.
`C=C1C(=O)O[C@@H]2[C@H]1CC[C@H](C)[C@]1(CCC(=O)O1)C2(C)O` (stereo not given in full): the Potency result in assay [1], in assay [2], in assay [3], in assay [4], in assay [5] and in assay [6] was “inactive” each time.
`COc1ccc(N2CCN(C(=O)c3cc4c(s3)-c3ccccc3S(=O)(=O)C4)CC2)cc1`: the Potency entry in assay [1], in assay [2], in assay [3], in assay [4], in assay [5] and in assay [6] was “inactive” throughout.
In the case of `Clc1ncoc1-c1c[nH]c2ccccc12`, the Potency result in assay [1], in assay [2], in assay [3], in assay [4], in assay [7] and in assay [6] was “inactive” each time.
Regarding `CC(C)c1cccc(C(C)C)c1NC(=O)Nc1ccc(Sc2ccc([N+](=O)[O-])cc2)cc1`, the Potency result in assay [1], in assay [2], in assay [3], in assay [4], in assay [5] and in assay [6] was “inactive” each time.
Take `COc1ccc2[nH]c(=O)c3c(c2c1)OC(C)(C)C=C3`: the Potency result in assay [1], in assay [2], in assay [3], in assay [4], in assay [5] and in assay [6] was “inactive” in each case.
In the case of `Fc1ccc(-c2nc(-c3c(F)cccc3F)[nH]c2-c2ccncc2)cc1`, the Potency entry in assay [1], in assay [2], in assay [3], in assay [4] and in assay [7] was “inactive” in each case.
With `O=C(NCCO)c1cccc(-c2cc(Nc3ccc(OC(F)(F)F)cc3)ncn2)c1`, the Potency entry in assay [1], in assay [2], in assay [3], in assay [4], in assay [5] and in assay [6] was “inactive” throughout.
As to `O=c1cc(NCCCN[C@@H]2CCOc3c(Br)cc(Br)cc32)[nH]c2ccsc12`, the Potency result in assay [1], in assay [2], in assay [3], in assay [4], in assay [5] and in assay [6] was “inactive” throughout.
Take `COc1ccccc1N1CCN(c2ncnc3n[nH]c(Br)c23)CC1`: the Potency result in assay [1], in assay [2], in assay [3], in assay [4], in assay [7] and in assay [6] was “inactive” throughout.
For `CN(c1ccc(NC(=O)Nc2ccccc2)cc1)S(=O)(=O)c1cnn(-c2ccc(F)cc2)c1`, the Potency result in assay [1], in assay [2], in assay [3], in assay [4] and in assay [6] was “inactive” throughout.
For `CC(=O)OC1C(OC(=O)c2ccccc2)C2C(=C(C)CCC2(C)C)C23CCC(C)(C2)C(=O)CC13` (stereo not given), the Potency result in assay [1], in assay [2], in assay [3], in assay [4], in assay [5] and in assay [6] was “inactive” throughout.
With `CS(=O)(=O)Nc1ccc2oc3c(OC(F)F)ccc(C(=O)Nc4c(Cl)cncc4Cl)c3c2c1`, the Potency entry in assay [1], in assay [2], in assay [3], in assay [4], in assay [7] and in assay [6] was “inactive” each time.
For the molecule `CC(=O)C1(C)CCC2C3C=C(C)C4=CC(=O)CCC4(C)C3CCC21C` (stereo not given), the Potency entry in assay [1], in assay [2], in assay [3], in assay [4] and in assay [6] was “inactive” throughout. Also, the Potency in assay [5] was 14100 nM (active).
`N#Cc1ccc2ncnc(NCCc3ccccc3)c2c1`: the Potency entry in assay [1], in assay [2], in assay [3], in assay [4], in assay [5] and in assay [6] was “inactive” throughout.
For the molecule `CCC(C)/C=C(C)/C=C/C1=CC2=C(Cl)C(=O)C(C)(OC(C)=O)C(=O)C2(O)C(OC)O1` (stereo not given), the Potency entry in assay [1], in assay [2], in assay [3], in assay [4], in assay [5] and in assay [6] was “inactive” throughout.
On to `C=C1C(=O)OC2CC(C)=C(C(C)CCCOC(C)=O)C(OC(=O)CC(C)CC)C12` (stereo not given), for which the Potency entry in assay [1], in assay [2], in assay [3] and in assay [5] was “inactive” in each case.
On to `Fc1ccc(N2CCCCC2)c(NC(=S)c2ccncc2)c1`, for which the Potency result in assay [1], in assay [2], in assay [3], in assay [4], in assay [5] and in assay [6] was “inactive” throughout.
For `CCOc1cc(C(C)(C)C)ccc1C1=N[C@@](C)(c2ccc(Cl)cc2)[C@@](C)(c2ccc(Cl)cc2)N1C(=O)N1CCN(CC(=O)N2CCOCC2)CC1`, the Potency entry in assay [1], in assay [2], in assay [3], in assay [4], in assay [7] and in assay [6] was “inactive” each time.
In the case of `NC(=O)c1ccccc1Nc1ccnc(Nc2cccc(O)c2)n1`, in assay [1], the Potency entry is “inactive”. Besides, the Potency in assay [2] was 8910 nM (active); in assay [3], 12600 nM (active); in assay [5] it was 3160 nM (active).
`CCn1c(=O)c(-c2ccc(Cl)cc2Cl)cc2cnc(Nc3ccc(N4CCNCC4)c(F)c3)nc21`: the Potency entry in assay [1], in assay [2], in assay [3], in assay [4], in assay [7] and in assay [6] was “inactive” each time.
`COc1cc2ncnc(Nc3ccc(O)c(Br)c3)c2cc1OC`: the Potency entry in assay [1], in assay [2], in assay [4], in assay [5], in assay [7] and in assay [6] was “inactive” each time.
Turning to `C=C1C(=O)O[C@@H]2C[C@@]3(C)C[C@@H](O)C[C@H](C)C3=C[C@H]12`, the Potency result in assay [1], in assay [2], in assay [3], in assay [5], in assay [7] and in assay [6] was “inactive” throughout.
As to `COc1ccccc1S(=O)(=O)Nc1ccc2c(c1)CN(C)C(=O)N2`, the Potency entry in assay [1], in assay [2], in assay [3], in assay [7] and in assay [6] was “inactive” in each case.
As to `C=C(C)C(=O)OC1CC(CO)CCC/C(CO)=C/C2OC(=O)C(=C)C21` (stereo not given), the Potency entry in assay [1], in assay [2], in assay [3], in assay [5] and in assay [6] was “inactive” each time.
Regarding `CCOC(=O)c1csc(Nc2ccc(Cl)cc2)n1`, the Potency entry in assay [1], in assay [2], in assay [3], in assay [5] and in assay [6] was “inactive” throughout.
As for `Cc1cc(C)c2c(c1)C(N(Cc1cc(C(F)(F)F)cc(C(F)(F)F)c1)c1nnn(C)n1)CCCN2CC1CCC(C(=O)O)CC1` (stereo not given), the Potency result in assay [1], in assay [2], in assay [3], in assay [7] and in assay [6] was “inactive” each time.
For `CC(=O)O[C@H]1[C@@]2(O)C[C@H](C)[C@H](OC(=O)c3ccccc3)[C@@H]2[C@@H](OC(=O)CO)[C@]2(OC(C)=O)C[C@H]3C(=O)C(C)(C)C[C@@H]3[C@@]1(C)[C@H]2OC(C)=O`, the Potency result in assay [1], in assay [2], in assay [3], in assay [5], in assay [7] and in assay [6] was “inactive” each time.
With `Cc1c(C(=O)Nc2ccc(N3CCC(N4CCOCC4)CC3)c(C#N)c2)cnn1-c1ccc(Cl)cc1`, the Potency in assay [1] is 891 nM (active); in assay [6], 794 nM (active). In addition, the Potency result in assay [2], in assay [3] and in assay [5] was “inactive” throughout.
For `Cn1c(=O)c(F)c(Nc2ccc(I)cc2F)c2c(=O)n(CC(O)CO)cnc21` (stereo not given), the Potency result in assay [1], in assay [2], in assay [5], in assay [7] and in assay [6] was “inactive” each time. Also, in assay [4], the Potency is 3160 nM (active).
As to `CC[C@H](C(=O)Nc1ccccc1N1CCCC1)c1ccccc1`, the Potency result in assay [1], in assay [2], in assay [3], in assay [7] and in assay [6] was “inactive” in each case.
Regarding `CCc1cnc(N2CCC(c3nc(COc4ccc(-n5cnnn5)cc4)cs3)CC2)nc1`, the Potency entry in assay [1], in assay [2], in assay [3], in assay [5] and in assay [6] was “inactive” each time.
In the case of `C=C1C(=O)O[C@@H]2/C=C(\C)CC/C=C(/C=O)[C@H](OC)[C@@H](OC(=O)C(C)C)[C@@H]12`, the Potency result in assay [1], in assay [2], in assay [3], in assay [5] and in assay [6] was “inactive” in each case.
With `Cc1cc(C(C)Nc2ccccc2C(=O)O)c2nc(N3CCOCC3)cc(=O)n2c1` (stereo not given), the Potency result in assay [1], in assay [2], in assay [4] and in assay [5] was “inactive” throughout.
Regarding `O=S(=O)(c1ccccc1)N(CC(F)(F)F)c1ccc(C(O)(C(F)(F)F)C(F)(F)F)cc1`, the Potency entry in assay [1], in assay [2], in assay [3], in assay [5], in assay [7] and in assay [6] was “inactive” in each case.
With `O=C(c1ccc(OC(F)F)c(C#Cc2ccccn2)c1)N1Cc2cccnc2C1`, the Potency entry in assay [1], in assay [2], in assay [3], in assay [7] and in assay [6] was “inactive” each time.
Consider `C=C1C(=O)OC2/C=C(\C)CC/C=C(\C=O)C(OC)C(OC(=O)C(C)CC)C12` (stereo not given), for which the Potency entry in assay [1], in assay [2], in assay [3], in assay [5] and in assay [6] was “inactive” in each case.
As for `N#Cc1cc(CN2CCC(Nc3ncnc4sc(Cl)cc34)CC2)ccc1F`, the Potency result in assay [1], in assay [2], in assay [3], in assay [5] and in assay [6] was “inactive” each time.
In the case of `CC(O)(C(=O)C1CC1(CO)COC1OC(CO)C(O)C(O)C1O)C1C(O)CC2C3CC=C4CC(O)CC(O)C4(C)C3C(O)CC21C` (stereo not given), the Potency was 562 nM (active) in assay [1]; 1780 nM (active) in assay [2]; 891 nM (active) in assay [4]; 1410 nM (active) in assay [5]; 1410 nM (active) in assay [7].
